Data on 24 compounds can be found in PubChem BioAssay (EPA / NIEHS).

Activity calls are given as the source filed them. The calls were made as follows: active = hit-call score of the fitted dose curve at least 0.9, where 1 is the maximum; inactive = score below 0.9.

The nature of test [1]: ATG_M_19_CIS: Attagene CIS-FACTORIAL HepG2 Assay for M19 Transcription Factor (Internal Marker) (AID 2282939). The conditions noted are these: HepG2 Attagene CIS-FACTORIAL M19 internal marker reporter; actives raise or lower the signal. In short, it runs like this: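 In this multiplexed cell assay, transiently transfected HepG2 reporter units report endogenous transcription-factor activity; after 24 hours of treatment, labelled reporter cDNA fragments are quantified by capillary electrophoresis and fitted bidirectionally against DMSO.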

A short description of test [2]: ATG_ERE_CIS: Attagene CIS-FACTORIAL HepG2 Assay for Estrogen Response Element (ERE) (AID 2282940). The conditions noted are these: HepG2 ERE cis-reporter, Attagene RNA transcript; actives raise or lower the signal. In short, it runs like this:
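Measuring endogenous transcription factor output, the assay doses transfected HepG2 cells for 24 hours and quantifies reporter transcripts by fluorescent RT-PCR and capillary electrophoresis, with DMSO as baseline.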

The nature of test [3]: ATG_Ets_CIS: Attagene CIS-FACTORIAL HepG2 Assay for human Erythroblast Transformation Specific (ETS) (AID 2282941). The conditions noted are these: HepG2 ETS cis-reporter transcription, actives raise or lower the signal. In outline:
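RT-PCR/capillary electrophoresis fluorescence read-out of reporter mRNA; HepG2 transient multi-reporter transfection; 24 h compound exposure; gain or loss of signal fitted bidirectionally relative to DMSO.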

Test [4] addresses Hepatocyte nuclear factor 3-beta (Homo sapiens) (UniProt Q9Y261). Briefly: ATG_FoxA2_CIS: Attagene CIS-FACTORIAL HepG2 Assay for human Forkhead box A2 (FOXA2) (AID 2282942). The note with it: HepG2 cis-reporter transcription factor activity, 24 h; actives raise or lower the signal. In outline:
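Fluorescence signal of reporter cDNA fragments, separated by capillary electrophoresis, reflects endogenous transcription factor activity in transfected HepG2 after 24 h. Both increases and decreases fitted against DMSO.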

A short description of test [5]: ATG_FoxO_CIS: Attagene CIS-FACTORIAL HepG2 Assay for human Forkhead box O (FoxO) (AID 2282943). The conditions noted are these: HepG2 Attagene cis-reporter, FoxO element, mRNA; actives raise or lower the signal. In short, it runs like this: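 HepG2 cells transiently transfected with cis-promoter-driven multiple reporter transcription units; 24 h after chemical dosing, reporter mRNA quantified by RT-PCR, fluorescent primer extension, HpaI digestion and capillary electrophoresis. Bidirectional fitting versus DMSO baseline.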

A short description of test [6]: ATG_GATA_CIS: Attagene CIS-FACTORIAL HepG2 Assay for human GATA Binding Protein (AID 2282944). The conditions noted are these: HepG2 GATA cis-element reporter, Attagene multiplex mRNA; actives raise or lower the signal. In short, it runs like this: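 Measures endogenous transcription factor-driven reporter mRNA in HepG2 cells transiently carrying cis-regulated constructs. 24 h dosing; RNA via oligo(dT) reverse transcription, PCR, HpaI digestion, capillary electrophoresis; fitted relative to DMSO.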

A short description of test [7]: ATG_GLI_CIS: Attagene CIS-FACTORIAL HepG2 Assay for human Zinc Finger Protein GLI1 (AID 2282945). The conditions noted are these: HepG2, Attagene cis-factorial reporter mRNA, GLI element; actives raise or lower the signal. In outline: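 HepG2 cells transiently transfected with cis-promoter multiplexed reporter units report endogenous transcription factor activity. After 24 h chemical exposure, reporter mRNA was quantified by RT-PCR, 6-FAM labelling, HpaI digestion and capillary electrophoresis, with bidirectional fitting against DMSO.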

The target in test [8] is Bile acid receptor (Homo sapiens) (UniProt Q96RI1). As to the kind of experiment: ATG_IR1_CIS: Attagene CIS-FACTORIAL HepG2 Assay for human Nuclear Receptor Subfamily 1 Group H Member 4 (NR1H4), IR1 submotif (AID 2282946). The note with it: IR1 reporter transcription, actives raise or lower the signal. In short, it runs like this: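 Readout: reporter transcript levels by RT-PCR with fluorescent capillary electrophoresis, from HepG2 cells transiently transfected with multiplexed cis-regulated reporters and dosed 24 h. Gain- or loss-of-signal fitted versus DMSO negative control.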
Bile acid receptor (Homo sapiens), sequence (Q96RI1 whole entry, looked up): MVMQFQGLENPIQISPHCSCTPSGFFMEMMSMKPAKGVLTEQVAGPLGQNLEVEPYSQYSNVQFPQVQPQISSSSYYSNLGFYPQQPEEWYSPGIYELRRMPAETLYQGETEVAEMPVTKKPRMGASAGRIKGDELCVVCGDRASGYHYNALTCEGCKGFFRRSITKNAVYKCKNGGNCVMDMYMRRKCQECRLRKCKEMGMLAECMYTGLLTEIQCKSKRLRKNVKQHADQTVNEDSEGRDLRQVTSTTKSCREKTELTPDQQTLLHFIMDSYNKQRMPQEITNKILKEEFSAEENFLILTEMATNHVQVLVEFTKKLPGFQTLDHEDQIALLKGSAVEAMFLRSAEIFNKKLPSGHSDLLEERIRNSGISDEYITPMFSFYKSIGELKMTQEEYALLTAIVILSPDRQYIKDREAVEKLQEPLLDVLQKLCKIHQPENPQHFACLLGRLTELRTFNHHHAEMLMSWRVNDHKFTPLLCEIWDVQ

Test [9] can be described thus: ATG_GRE_CIS: Attagene CIS-FACTORIAL HepG2 Assay for human Glucocorticoid Response Elements (GRE) (AID 2282947). The note with it: HepG2 GRE cis-reporter, Attagene multiplex mRNA; actives raise or lower the signal. In short, it runs like this: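 HepG2, transient cis-reporter transfection, 24 h. Reporter mRNA: RT-PCR then CE, fluorescence. Fit both directions vs DMSO.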

Test [10] can be described thus: ATG_ISRE_CIS: Attagene CIS-FACTORIAL HepG2 Assay for human Interferon Regulatory Factor 1 (IRF1) binding to an Interferon-Stimulated Response Element (ISRE) (AID 2282948). The conditions noted are these: HepG2 ISRE cis-reporter (Attagene), mRNA transcription readout; actives raise or lower the signal. In short, it runs like this: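 Read-out: fluorescent RT-PCR products resolved by capillary electrophoresis, reporting endogenous transcription factor activity via ISRE-driven reporter mRNA in transfected HepG2 cells dosed for 24 h; gain or loss fitted relative to DMSO.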

Hepatocyte nuclear factor 3-beta (Homo sapiens), sequence (Q9Y261 whole entry, looked up, the tested form may be a part): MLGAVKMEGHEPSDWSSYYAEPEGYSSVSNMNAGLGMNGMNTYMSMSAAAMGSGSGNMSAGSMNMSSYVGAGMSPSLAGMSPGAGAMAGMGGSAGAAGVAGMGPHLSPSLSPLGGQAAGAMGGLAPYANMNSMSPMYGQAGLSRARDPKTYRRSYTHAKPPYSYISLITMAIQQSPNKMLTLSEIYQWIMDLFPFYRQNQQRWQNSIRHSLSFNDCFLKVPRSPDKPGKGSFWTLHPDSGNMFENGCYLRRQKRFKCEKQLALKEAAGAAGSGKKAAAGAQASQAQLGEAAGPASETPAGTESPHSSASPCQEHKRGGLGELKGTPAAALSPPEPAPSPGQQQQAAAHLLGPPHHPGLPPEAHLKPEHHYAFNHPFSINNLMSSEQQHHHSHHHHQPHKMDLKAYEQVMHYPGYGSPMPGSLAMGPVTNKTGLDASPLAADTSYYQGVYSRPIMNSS

Consider `CC(F)(F)CC(F)(F)F`, for which the compound was classed as inactive in [1], in test [2], in test [3], in [4], in test [5] and in [6]. Further, the compound was called inactive in [7], in test [8], in test [9] and in test [10].

As for `BrCc1ccc(Br)cc1`, the result in [1], in test [2], in test [3], in test [4], in test [5] and in [6] was inactive. For the same compound, the call in test [7], in test [8] and in [10] was inactive.

Turning to `N#Cc1ccccc1N`, the call in [1], in test [2], in test [3], in [4], in test [5] and in [6] was inactive. In addition, the outcome in test [7], in test [8], in [9] and in test [10] was inactive.

For `Clc1cc(C(Cl)(Cl)Cl)cnc1Cl`, the compound was classed as inactive in [1], in [2], in test [3], in [4], in test [5] and in test [6]. The call in test [7] and in test [8] was inactive. In addition, the concentration at half-maximal activity (AC50) – broadly, the concentration at which the activity in the assay is half-maximal – in [10] was 9.08 µM (active).

Turning to `CN(C)CCN(C)C`, the compound was called inactive in [1], in test [2], in test [3], in test [4], in test [5] and in test [6]. Moreover, the compound was called inactive in test [7], in test [8] and in test [10].

Turning to `CN(N=O)c1ccc([N+](=O)[O-])cc1`, the outcome in test [1], in test [2], in test [3], in test [4], in test [5] and in test [6] was inactive. In addition, the call in test [7], in [8], in [9] and in [10] was inactive.

`CCCCCCCCCCBr`: the compound was classed as inactive in [1], in test [2], in [3], in [4], in test [5] and in [6]. For the same compound, the compound was called inactive in [7], in test [8] and in [10].

Consider `O=C(Nc1ccc(Br)cc1)c1cc(Br)cc(Br)c1O`, for which the compound was classed as inactive in [1], in [2], in [4], in [5], in test [6] and in test [9]. Also, the outcome in test [10] was inactive. Further, the AC50 in [3] is 4.61 µM (active); in test [7] it was 168 µM (active); in [8] it was 72.3 µM (active).

For the compound `O=c1[nH]c2ccccc2n1C1CCN(CCCC(c2ccc(F)cc2)c2ccc(F)cc2)CC1`, the call in test [1], in test [3], in [4], in test [5], in [6] and in [7] was inactive. The result in test [8] was inactive. Further, the AC50 in [2] was 4.17 µM (active); in test [10], 3.71 µM (active).

`NC(=O)c1ccc(N)nc1`: the compound was called inactive in test [1], in test [2], in test [4], in [5], in test [6] and in test [7]. Besides, the outcome in [8], in [9] and in test [10] was inactive. Also, in [3], the AC50 was 100 µM (active).

With `C[N+](C)(C)Cc1ccccc1`, the compound was classed as inactive in test [1], in test [2], in test [3], in test [4], in test [5] and in test [6]. The compound was classed as inactive in [7], in [8] and in [10].

On to `O=C(NC(=O)c1c(F)cccc1F)Nc1ccc(Cl)cc1`, for which the result in [1], in [2], in [3], in test [4], in test [5] and in [6] was inactive. The compound was called inactive in [7], in test [8] and in test [10].

For the compound `CC(C)CP(=S)(S)CC(C)C`, the compound was called inactive in test [1], in test [2], in test [3], in [4], in test [5] and in [6]. Besides, the compound was called inactive in test [7], in test [8], in test [9] and in test [10].

Take `C#CCOC(=O)/C=C(C)/C=C/CC(C)CCCC(C)C` (centres undefined): the call in [1], in test [2], in test [3], in test [4], in [5] and in test [6] was inactive. Further, the call in [7], in test [8] and in [10] was inactive.

Regarding `CC(C)(C)c1ccc(CCOc2ncnc3ccccc23)cc1`, the call in test [1], in [2], in [3], in test [4], in [5] and in test [6] was inactive. For the same compound, the outcome in [7], in [8] and in test [10] was inactive.

Take `C=CCc1ccccc1O`: the call in test [1], in test [3], in test [4], in test [5], in [6] and in test [7] was inactive. Besides, the outcome in [8], in test [9] and in test [10] was inactive. The concentration at half-maximal activity (AC50) in [2] was 29.2 µM (active).

`CN(C)c1ccc(N=O)cc1`: the compound was classed as inactive in test [1], in test [2], in test [3], in test [4], in [5] and in [6]. The result in [7] was inactive. For the same compound, the AC50 in test [8] was 9.69 µM (active); in [9], 23.6 µM (active); in test [10] it was 9.25 µM (active).

As for `Clc1ccc(C(Cl)(Cl)Cl)cn1`, the result in test [1], in [3], in test [4], in [5], in [6] and in test [7] was inactive. Moreover, the outcome in test [8], in test [9] and in test [10] was inactive. Also, in test [2], the AC50 is 2.86 µM (active).

Turning to `Brc1ccc(Oc2c(Br)cc(Br)cc2Br)c(Br)c1`, the outcome in [1], in [2], in test [3], in test [4], in test [5] and in test [6] was inactive. Further, the outcome in test [7], in test [8] and in [10] was inactive.

For the compound `C=CC(F)(C(F)(F)F)C(F)(F)C(F)(F)F` (centres undefined), the result in [1], in test [2], in test [3], in test [4], in test [5] and in test [6] was inactive. The compound was called inactive in test [7], in test [8], in [9] and in test [10].

On to `CCCSP(=S)(OCC)Oc1ccc(SC)cc1` (centres undefined), for which the outcome in test [1], in [3], in test [4], in [5], in [6] and in test [7] was inactive. Besides, the compound was called inactive in test [8] and in test [10]. In addition, the AC50 in [2] was 7.28 µM (active).

For `CCOc1ccc(N)cc1`, the call in test [1], in [2], in test [3], in test [4], in [5] and in test [6] was inactive. For the same compound, the compound was called inactive in test [7], in test [8], in [9] and in test [10].

As to `CCN(N=O)C(N)=O`, the compound was classed as inactive in test [1], in test [2], in test [3], in [4], in test [5] and in test [6]. The compound was called inactive in [7], in test [8], in test [9] and in test [10].

Consider `[Cl][Sn]([c]1ccccc1)([c]1ccccc1)[c]1ccccc1`, for which the call in [1], in [3], in test [4], in test [8], in [9] and in test [10] was inactive. Besides, the AC50 in test [2] was 0.014 µM (active); in [5], 0.308 µM (active); in test [6], 1.2 µM (active); in test [7], 0.221 µM (active).
